# Legend:
# Assay in all cases: DAPPL (digital affinity profiling via proximity ligation, sequencing); 10 mM Tris-HCl pH 7.5, 50 mM NaCl, 1 mM DTT, 4% glycerol, room temperature, 30 min; GST-TFs on glutathione beads, 16-mer random dsDNA library, 0.1% formaldehyde crosslink after washing; high values mean tight binding
# FLI1 = molecular target: T1, FLI1 (Homo sapiens, UniProt Q01543 1-452); details: protein: recombinant; tags: N-terminal GST; dsDNA, one strand shown
# T1 sequence: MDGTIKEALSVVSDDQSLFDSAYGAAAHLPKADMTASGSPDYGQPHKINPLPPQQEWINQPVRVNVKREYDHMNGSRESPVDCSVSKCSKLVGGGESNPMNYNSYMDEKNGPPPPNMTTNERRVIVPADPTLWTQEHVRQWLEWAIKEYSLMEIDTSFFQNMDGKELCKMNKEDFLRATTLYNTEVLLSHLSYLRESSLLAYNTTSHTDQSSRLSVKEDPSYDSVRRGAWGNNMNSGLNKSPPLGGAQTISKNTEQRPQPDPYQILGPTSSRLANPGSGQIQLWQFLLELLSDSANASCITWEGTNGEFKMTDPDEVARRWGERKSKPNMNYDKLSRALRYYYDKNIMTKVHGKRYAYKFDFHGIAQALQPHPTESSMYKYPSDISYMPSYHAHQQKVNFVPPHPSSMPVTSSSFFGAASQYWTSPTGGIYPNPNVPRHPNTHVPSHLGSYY
# How it was run: (§1)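 Human transcription factors were made in yeast as GST fusions, captured on glutathione beads and barcoded with DNA. With a tag-only sample included, the pool was incubated with 200 nmole of a random double-stranded 16-mer DNA library in Tris/NaCl/DTT/glycerol buffer at room temperature for 30 min, then crosslinked with 0.1% formaldehyde after washing, ligated by proximity, amplified and sequenced. For binding signal, each hexamer's read frequency for a factor is divided by its frequency for the tag-only sample.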
# ELK1 = molecular target: T2, ELK1 (Homo sapiens, UniProt P19419 1-428); details: protein: recombinant; tags: N-terminal GST; dsDNA, one strand shown
# T2 sequence: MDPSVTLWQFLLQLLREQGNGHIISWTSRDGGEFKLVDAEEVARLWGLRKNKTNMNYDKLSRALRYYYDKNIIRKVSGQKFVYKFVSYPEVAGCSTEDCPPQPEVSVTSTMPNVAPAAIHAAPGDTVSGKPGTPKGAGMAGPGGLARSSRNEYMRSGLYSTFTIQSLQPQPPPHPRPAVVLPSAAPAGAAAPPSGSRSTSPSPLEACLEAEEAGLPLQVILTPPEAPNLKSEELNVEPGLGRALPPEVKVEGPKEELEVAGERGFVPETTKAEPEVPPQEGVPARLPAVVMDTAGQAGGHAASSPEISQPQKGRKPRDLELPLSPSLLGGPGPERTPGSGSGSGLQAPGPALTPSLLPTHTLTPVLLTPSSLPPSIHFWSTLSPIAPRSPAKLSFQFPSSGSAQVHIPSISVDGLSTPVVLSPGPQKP
# How it was run: as §1
# GABPA = molecular target: T3, GABPA (Homo sapiens, UniProt Q06546 1-454); details: protein: recombinant; tags: N-terminal GST; dsDNA, one strand shown
# T3 sequence: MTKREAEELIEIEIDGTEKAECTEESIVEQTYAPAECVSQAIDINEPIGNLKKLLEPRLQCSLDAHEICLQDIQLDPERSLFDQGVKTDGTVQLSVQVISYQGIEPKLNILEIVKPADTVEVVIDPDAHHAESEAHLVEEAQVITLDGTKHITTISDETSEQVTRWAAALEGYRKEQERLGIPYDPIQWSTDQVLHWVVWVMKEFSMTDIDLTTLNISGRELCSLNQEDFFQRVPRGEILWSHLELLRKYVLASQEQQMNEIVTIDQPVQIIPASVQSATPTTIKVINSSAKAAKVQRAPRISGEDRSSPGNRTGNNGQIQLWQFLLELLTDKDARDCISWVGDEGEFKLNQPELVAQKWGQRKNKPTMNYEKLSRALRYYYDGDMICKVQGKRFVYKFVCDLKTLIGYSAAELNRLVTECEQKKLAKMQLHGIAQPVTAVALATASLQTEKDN
# How it was run: as §1
# ERG = molecular target: T4, ERG (Homo sapiens, UniProt P11308 1-479); details: protein: recombinant; tags: N-terminal GST; dsDNA, one strand shown
# T4 sequence: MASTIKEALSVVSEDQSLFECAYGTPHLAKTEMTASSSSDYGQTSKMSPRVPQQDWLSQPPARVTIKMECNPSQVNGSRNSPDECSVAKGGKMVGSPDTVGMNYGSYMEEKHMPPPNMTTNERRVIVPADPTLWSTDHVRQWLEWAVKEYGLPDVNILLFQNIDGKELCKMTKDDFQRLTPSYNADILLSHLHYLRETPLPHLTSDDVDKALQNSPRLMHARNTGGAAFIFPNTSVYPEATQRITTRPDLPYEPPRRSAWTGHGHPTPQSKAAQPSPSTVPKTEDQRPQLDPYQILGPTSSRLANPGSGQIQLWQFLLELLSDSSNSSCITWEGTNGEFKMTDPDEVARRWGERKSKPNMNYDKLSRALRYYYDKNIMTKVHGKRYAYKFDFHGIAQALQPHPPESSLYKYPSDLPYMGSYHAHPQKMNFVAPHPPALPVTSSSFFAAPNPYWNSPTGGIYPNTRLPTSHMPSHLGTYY
# How it was run: as §1
# ELF1 = ELF1 (Homo sapiens, UniProt P32519 1-619); details: protein: recombinant; tags: N-terminal GST; dsDNA, one strand shown
# How it was run: as §1
# EHF = molecular target: T5, EHF (Homo sapiens, UniProt Q9NZC4 1-300); details: protein: recombinant; tags: N-terminal GST; dsDNA, one strand shown
# T5 sequence: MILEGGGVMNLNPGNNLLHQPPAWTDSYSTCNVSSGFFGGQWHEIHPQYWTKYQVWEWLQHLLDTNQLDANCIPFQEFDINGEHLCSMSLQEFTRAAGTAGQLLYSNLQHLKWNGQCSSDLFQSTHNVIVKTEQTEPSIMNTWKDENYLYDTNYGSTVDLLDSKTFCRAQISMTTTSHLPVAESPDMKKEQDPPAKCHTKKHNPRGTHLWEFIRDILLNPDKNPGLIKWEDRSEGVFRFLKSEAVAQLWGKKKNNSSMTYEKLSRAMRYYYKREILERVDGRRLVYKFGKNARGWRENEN
# How it was run: as §1
# SPI1 = SPI1 (Homo sapiens, UniProt P17947 1-270); details: protein: recombinant; tags: N-terminal GST; dsDNA, one strand shown
# How it was run: as §1
# SPIB = SPIB (Homo sapiens, UniProt Q01892 1-262); details: protein: recombinant; tags: N-terminal GST; dsDNA, one strand shown
# How it was run: as §1
# ELK3 = molecular target: T6, ELK3 (Homo sapiens, UniProt P41970 1-407); details: protein: recombinant; tags: N-terminal GST; dsDNA, one strand shown
# T6 sequence: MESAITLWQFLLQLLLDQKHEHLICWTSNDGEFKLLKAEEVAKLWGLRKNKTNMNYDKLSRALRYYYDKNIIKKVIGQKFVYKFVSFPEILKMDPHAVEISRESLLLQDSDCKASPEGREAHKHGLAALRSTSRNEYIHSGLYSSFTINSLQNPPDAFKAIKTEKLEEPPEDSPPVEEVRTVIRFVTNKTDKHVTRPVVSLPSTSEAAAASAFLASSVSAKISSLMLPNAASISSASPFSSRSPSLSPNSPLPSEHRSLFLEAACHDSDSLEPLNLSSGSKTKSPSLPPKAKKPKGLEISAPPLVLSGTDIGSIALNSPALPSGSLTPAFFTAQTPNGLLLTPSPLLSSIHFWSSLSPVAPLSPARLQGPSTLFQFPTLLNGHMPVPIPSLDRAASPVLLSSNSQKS
# How it was run: as §1
# FEV = molecular target: T7, FEV (Homo sapiens, UniProt Q99581 1-238); details: protein: recombinant; tags: N-terminal GST; dsDNA, one strand shown
# T7 sequence: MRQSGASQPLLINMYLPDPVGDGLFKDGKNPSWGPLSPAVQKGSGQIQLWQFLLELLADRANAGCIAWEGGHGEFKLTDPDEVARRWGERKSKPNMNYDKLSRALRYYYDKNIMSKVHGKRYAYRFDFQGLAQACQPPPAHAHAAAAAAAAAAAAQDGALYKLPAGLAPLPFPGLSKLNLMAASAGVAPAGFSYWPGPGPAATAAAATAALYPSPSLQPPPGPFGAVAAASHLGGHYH
# How it was run: as §1
# ETV5 = ETV5 (Homo sapiens, UniProt P41161 1-510); details: protein: recombinant; tags: N-terminal GST; dsDNA, one strand shown
# How it was run: as §1
# HSF1 = HSF1 (Homo sapiens, UniProt Q00613 1-529); details: protein: recombinant; tags: N-terminal GST; chain copies: 3; dsDNA, one strand shown
# How it was run: as §1
# SPIC = molecular target: T8, SPIC (Homo sapiens, UniProt Q8N5J4 1-248); details: protein: recombinant; tags: N-terminal GST; dsDNA, one strand shown
# T8 sequence: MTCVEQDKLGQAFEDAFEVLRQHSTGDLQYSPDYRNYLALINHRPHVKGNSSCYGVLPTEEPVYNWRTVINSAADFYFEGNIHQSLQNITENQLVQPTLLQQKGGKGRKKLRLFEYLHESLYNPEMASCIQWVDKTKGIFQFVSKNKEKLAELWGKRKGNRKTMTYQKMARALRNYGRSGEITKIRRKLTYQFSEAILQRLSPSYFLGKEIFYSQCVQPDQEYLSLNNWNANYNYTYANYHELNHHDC
# How it was run: as §1
# ELF4 = ELF4 (Homo sapiens, UniProt Q99607 1-663); details: protein: recombinant; tags: N-terminal GST; dsDNA, one strand shown
# How it was run: as §1
# ELK4 = molecular target: T9, ELK4 (Homo sapiens, UniProt P28324-2 1-405); details: protein: recombinant; tags: N-terminal GST; dsDNA, one strand shown
# T9 sequence: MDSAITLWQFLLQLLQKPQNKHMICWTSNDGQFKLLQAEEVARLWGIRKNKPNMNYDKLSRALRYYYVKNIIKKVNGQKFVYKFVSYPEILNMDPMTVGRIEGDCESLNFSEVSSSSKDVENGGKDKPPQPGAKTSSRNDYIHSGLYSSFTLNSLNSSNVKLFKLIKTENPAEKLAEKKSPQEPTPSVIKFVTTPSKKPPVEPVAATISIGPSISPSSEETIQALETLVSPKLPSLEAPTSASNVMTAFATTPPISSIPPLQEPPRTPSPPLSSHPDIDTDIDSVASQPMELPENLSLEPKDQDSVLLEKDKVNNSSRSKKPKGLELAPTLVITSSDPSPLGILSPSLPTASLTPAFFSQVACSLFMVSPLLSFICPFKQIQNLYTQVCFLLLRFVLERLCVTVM
# How it was run: as §1
# ETV2 = molecular target: T10, ETV2 (Homo sapiens, UniProt O00321 1-342); details: protein: recombinant; tags: N-terminal GST; dsDNA, one strand shown
# T10 sequence: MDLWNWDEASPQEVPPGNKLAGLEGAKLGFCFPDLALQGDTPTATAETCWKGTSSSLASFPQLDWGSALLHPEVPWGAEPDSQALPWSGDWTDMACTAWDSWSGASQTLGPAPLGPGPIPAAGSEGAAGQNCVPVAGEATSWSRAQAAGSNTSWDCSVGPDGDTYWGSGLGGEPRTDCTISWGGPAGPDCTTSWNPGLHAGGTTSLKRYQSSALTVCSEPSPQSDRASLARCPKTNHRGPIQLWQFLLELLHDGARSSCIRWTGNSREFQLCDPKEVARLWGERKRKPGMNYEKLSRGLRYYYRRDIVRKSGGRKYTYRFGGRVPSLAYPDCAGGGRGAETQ
# How it was run: as §1
# ELF3 = molecular target: T11, ELF3 (Homo sapiens, UniProt P78545 1-371); details: protein: recombinant; tags: N-terminal GST; dsDNA, one strand shown
# T11 sequence: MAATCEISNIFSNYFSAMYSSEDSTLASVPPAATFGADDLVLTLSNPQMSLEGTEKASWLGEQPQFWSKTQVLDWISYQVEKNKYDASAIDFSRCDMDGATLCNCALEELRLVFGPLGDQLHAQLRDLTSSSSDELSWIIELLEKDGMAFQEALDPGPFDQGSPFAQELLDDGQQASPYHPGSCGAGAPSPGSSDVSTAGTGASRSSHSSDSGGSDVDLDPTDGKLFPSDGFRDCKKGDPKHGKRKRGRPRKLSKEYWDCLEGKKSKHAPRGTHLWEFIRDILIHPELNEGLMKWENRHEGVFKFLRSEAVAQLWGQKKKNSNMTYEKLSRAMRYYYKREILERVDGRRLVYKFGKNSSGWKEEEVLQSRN
# How it was run: as §1
# CRX = CRX (Homo sapiens, UniProt O43186 1-299); details: protein: recombinant; tags: N-terminal GST; dsDNA, one strand shown
# How it was run: as §1
# ETV1 = ETV1 (Homo sapiens, UniProt P50549 1-477); details: protein: recombinant; tags: N-terminal GST; dsDNA, one strand shown
# How it was run: as §1
# Chain of HSF1 (Q00613 whole entry): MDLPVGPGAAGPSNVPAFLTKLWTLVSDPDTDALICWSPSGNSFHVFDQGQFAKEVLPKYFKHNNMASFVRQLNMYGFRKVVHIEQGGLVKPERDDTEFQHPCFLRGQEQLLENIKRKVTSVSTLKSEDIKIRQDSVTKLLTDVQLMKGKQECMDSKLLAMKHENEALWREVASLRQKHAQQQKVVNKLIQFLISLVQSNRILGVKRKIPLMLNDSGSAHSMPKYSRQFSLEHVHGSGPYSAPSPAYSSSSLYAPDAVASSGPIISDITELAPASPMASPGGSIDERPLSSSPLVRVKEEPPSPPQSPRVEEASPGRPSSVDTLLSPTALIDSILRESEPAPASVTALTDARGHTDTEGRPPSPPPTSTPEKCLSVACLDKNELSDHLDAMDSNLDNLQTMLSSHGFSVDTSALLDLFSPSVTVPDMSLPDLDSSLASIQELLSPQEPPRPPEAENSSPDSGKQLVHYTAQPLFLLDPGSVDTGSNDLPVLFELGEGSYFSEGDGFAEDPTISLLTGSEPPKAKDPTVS
# Chain of ETV1 (P50549 whole entry): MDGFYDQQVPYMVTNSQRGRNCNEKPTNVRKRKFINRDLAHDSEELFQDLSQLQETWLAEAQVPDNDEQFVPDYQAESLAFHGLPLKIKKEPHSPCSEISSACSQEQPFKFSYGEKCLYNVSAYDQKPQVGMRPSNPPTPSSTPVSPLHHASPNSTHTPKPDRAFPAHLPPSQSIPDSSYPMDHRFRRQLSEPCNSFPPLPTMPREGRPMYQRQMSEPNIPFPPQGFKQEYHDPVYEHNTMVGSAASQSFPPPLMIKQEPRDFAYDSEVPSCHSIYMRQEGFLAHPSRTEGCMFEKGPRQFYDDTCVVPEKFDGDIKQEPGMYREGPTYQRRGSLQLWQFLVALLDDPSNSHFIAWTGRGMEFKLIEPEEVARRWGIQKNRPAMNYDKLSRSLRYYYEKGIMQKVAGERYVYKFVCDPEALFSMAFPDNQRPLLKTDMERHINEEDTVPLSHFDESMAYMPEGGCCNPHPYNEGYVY
# Chain of ELF4 (Q99607 whole entry): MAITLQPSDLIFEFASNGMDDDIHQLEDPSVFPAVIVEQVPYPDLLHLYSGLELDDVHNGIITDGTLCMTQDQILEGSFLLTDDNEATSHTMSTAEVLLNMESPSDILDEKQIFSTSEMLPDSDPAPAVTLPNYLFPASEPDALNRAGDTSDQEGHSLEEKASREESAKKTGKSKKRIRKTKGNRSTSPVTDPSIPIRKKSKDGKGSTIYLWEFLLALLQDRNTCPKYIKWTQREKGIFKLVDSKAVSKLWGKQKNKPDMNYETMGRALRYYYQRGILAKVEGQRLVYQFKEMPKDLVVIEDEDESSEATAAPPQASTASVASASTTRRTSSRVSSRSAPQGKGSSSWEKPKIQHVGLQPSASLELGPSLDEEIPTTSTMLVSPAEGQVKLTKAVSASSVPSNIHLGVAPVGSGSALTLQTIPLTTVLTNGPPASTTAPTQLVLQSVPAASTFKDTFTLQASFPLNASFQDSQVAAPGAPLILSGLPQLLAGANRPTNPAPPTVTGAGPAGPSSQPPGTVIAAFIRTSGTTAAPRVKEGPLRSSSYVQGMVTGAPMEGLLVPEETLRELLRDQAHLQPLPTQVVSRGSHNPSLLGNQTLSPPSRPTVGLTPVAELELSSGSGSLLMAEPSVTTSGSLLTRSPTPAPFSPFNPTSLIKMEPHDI
# Chain of CRX (O43186 whole entry): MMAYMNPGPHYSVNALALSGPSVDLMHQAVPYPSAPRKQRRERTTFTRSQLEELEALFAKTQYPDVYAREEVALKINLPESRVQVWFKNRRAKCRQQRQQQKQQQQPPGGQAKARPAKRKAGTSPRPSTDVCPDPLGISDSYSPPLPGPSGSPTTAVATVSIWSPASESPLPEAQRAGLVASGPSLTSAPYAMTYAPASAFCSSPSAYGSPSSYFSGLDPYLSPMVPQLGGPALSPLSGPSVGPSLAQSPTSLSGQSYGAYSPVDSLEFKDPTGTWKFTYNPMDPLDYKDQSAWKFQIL
# Chain of ELF1 (P32519 whole entry): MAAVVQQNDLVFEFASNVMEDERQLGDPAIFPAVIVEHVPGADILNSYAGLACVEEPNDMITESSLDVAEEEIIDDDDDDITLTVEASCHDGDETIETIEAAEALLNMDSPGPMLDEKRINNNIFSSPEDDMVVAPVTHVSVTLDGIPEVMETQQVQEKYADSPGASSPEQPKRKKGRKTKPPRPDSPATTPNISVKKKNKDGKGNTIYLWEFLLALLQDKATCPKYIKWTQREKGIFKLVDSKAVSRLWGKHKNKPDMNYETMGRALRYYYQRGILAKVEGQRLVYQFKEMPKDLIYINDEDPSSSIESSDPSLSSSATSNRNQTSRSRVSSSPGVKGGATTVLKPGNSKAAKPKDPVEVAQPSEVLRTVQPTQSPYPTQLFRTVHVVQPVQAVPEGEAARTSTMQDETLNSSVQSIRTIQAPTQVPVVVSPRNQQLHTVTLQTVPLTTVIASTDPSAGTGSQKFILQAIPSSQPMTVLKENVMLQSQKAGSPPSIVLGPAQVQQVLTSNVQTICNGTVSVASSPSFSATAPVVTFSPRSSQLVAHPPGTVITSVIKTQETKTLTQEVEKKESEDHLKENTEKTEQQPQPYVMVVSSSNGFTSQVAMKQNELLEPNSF
# Chain of SPIB (Q01892 whole entry): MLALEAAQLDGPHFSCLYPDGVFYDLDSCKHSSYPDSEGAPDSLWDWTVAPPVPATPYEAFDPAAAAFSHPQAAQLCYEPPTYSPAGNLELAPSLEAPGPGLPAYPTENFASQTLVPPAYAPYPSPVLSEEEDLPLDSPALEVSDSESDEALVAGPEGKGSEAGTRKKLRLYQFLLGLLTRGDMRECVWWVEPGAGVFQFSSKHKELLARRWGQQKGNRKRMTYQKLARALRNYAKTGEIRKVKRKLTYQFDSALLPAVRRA
# Chain of ETV5 (P41161 whole entry): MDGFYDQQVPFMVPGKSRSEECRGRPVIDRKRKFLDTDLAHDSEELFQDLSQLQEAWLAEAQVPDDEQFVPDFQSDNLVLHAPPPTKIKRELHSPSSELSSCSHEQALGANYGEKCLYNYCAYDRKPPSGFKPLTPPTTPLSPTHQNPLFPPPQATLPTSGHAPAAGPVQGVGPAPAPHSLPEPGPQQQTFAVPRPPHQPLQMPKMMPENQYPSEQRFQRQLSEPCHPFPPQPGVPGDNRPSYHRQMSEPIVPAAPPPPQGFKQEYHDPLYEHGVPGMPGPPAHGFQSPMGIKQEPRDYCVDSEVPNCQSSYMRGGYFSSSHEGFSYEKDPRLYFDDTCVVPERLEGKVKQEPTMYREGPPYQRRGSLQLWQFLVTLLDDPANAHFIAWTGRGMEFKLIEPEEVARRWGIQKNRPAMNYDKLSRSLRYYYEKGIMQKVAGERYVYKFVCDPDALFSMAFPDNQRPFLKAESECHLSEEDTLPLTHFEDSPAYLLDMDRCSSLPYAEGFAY
sequence,measurement,setting,value
TTGTAG,binding signal,FLI1,"1.13 fold enrichment (6-mer frequency, TF over GST control)"
same,binding signal,ELK1,"1.19 fold enrichment (6-mer frequency, TF over GST control)"
same,binding signal,GABPA,"1.12 fold enrichment (6-mer frequency, TF over GST control)"
same,binding signal,ERG,"1.12 fold enrichment (6-mer frequency, TF over GST control)"
same,binding signal,ELF1,"1.14 fold enrichment (6-mer frequency, TF over GST control)"
same,binding signal,EHF,"1.11 fold enrichment (6-mer frequency, TF over GST control)"
same,binding signal,SPI1,"1.07 fold enrichment (6-mer frequency, TF over GST control)"
same,binding signal,SPIB,"1.23 fold enrichment (6-mer frequency, TF over GST control)"
same,binding signal,ELK3,"1.2 fold enrichment (6-mer frequency, TF over GST control)"
same,binding signal,FEV,"1.02 fold enrichment (6-mer frequency, TF over GST control)"
same,binding signal,ETV5,"1.1 fold enrichment (6-mer frequency, TF over GST control)"
same,binding signal,HSF1,"1.23 fold enrichment (6-mer frequency, TF over GST control)"
same,binding signal,SPIC,"1.02 fold enrichment (6-mer frequency, TF over GST control)"
same,binding signal,ELF4,"1.2 fold enrichment (6-mer frequency, TF over GST control)"
same,binding signal,ELK4,"1.31 fold enrichment (6-mer frequency, TF over GST control)"
same,binding signal,ETV2,"1.15 fold enrichment (6-mer frequency, TF over GST control)"
same,binding signal,ELF3,"1.03 fold enrichment (6-mer frequency, TF over GST control)"
same,binding signal,CRX,"1.13 fold enrichment (6-mer frequency, TF over GST control)"
same,binding signal,ETV1,"1.25 fold enrichment (6-mer frequency, TF over GST control)"

# — paper PMC7862700, “An all-to-all approach to the identification of sequence-specific readers for epigenetic DNA modifications on cytosine”
